In PubChem BioAssay AID651551 (Sanford-Burnham Center for Chemical Genomics, 2012):

The compounds below were run against PEG-3 (UniProt Q6IN02) (assay: GAPDH versus PEG-3 reporter suppression – cell-based, luminescence, counter-screen for PEG-3 promoter inhibitor project, SAR follow-up (AID 651551)). Settings: HeLa PEG-Prom / GAPDH luciferase reporter, 6 or 24 h, run 3, 24 h; at 99 µM (top of the series).

SMILES	inhibition % (higher = more inhibition) [%]
CCCn1nc(C(=O)Nc2nc(-c3ccncc3)cs2)c2ccccc2c1=O	44.6
Cc1nc(NC(=O)c2ccccc2)sc1-c1csc(Nc2ccccc2)n1	76.8
Cc1cc(NC(=O)c2ccccc2C)n(-c2nc3ccccc3[nH]2)n1	38
Cc1cc(NC(=O)c2ccccc2C(F)(F)F)n(-c2nc3ccccc3[nH]2)n1	94.1
COc1ccc(Cl)cc1Nc1nc(-c2sc(NC(=O)c3ccccc3)nc2C)cs1	60.5
CCn1nc(C(=O)Nc2nc(-c3ccccn3)cs2)c2ccccc2c1=O	39.1
Cc1cc(NC(=O)c2ccccc2)n(-c2nc3ccccc3[nH]2)n1	79.1
O=C(Nc1nc2ccccc2s1)c1nn(-c2ccccc2)c(=O)c2ccccc12	-21.2
Cc1nc(NC(=O)c2ccccc2)sc1-c1csc(Nc2cccc(Cl)c2C)n1	-61.4
Cc1nc(NC(=O)c2ccccc2)sc1-c1csc(Nc2ccccc2Cl)n1	-104
COc1ccc(-n2nc(C(=O)NCC(=O)Nc3cc(OC)c(OC)c(OC)c3)c3ccccc3c2=O)cc1OC	34.1
Cc1cc(NC(=O)c2cccc(C)c2C)n(-c2nc3ccccc3[nH]2)n1	3.97
CCn1cc(C(=O)NCc2ccco2)c(=O)c2cc(S(=O)(=O)N3CCCC3)ccc21	46.7
Cc1cc(NC(=O)c2ccccc2)n(-c2nc3ccccc3n2C)n1	3.97
COc1ccc(-n2nc(C(=O)NCC(=O)Nc3ccc(OC)c(OC)c3)c3ccccc3c2=O)cc1	34.1
CCCn1nc(C(=O)Nc2nc(-c3ccccn3)cs2)c2ccccc2c1=O	40.8
Cc1ccc(Cl)cc1Nc1nc(-c2sc(NC(=O)c3ccco3)nc2C)cs1	-26.2
COc1ccc(-n2nc(C(=O)NCC(=O)Nc3cccc(OC)c3)c3ccccc3c2=O)cc1	8.99
O=C(Nc1nc(-c2ccccc2)cs1)c1nn(-c2ccccc2)c(=O)c2ccccc12	11.5
COc1ccccc1Nc1nc(-c2sc(NC(=O)c3ccco3)nc2C)cs1	21.6
O=C(Nc1nccs1)c1nn(-c2ccccc2)c(=O)c2ccccc12	29.1
COCCCNC(=O)c1ccc(Cn2c(=O)c3ccccc3n(Cc3ccccc3C#N)c2=O)cc1	73.4
CCCn1nc(C(=O)Nc2nc3ccccc3s2)c2ccccc2c1=O	16.5
